Reference: PubChem BioAssay AID1159580 (chemical genetic matrix, 2015)
About 2,000 (36%) of roughly 5,500 compounds were called active. Another 18% or so got no clear call; they are omitted. Rule as the data show it: active = normalized growth mostly below about 0.91 (no sharp cut-off); inconclusive = no clear call, values can overlap the other calls; inactive = mostly above about 0.92. The list shows a part of the results.

Test: chemical genetic growth profiling, strain panel (AID 1159580);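 also: tested at 20 µM; growth read once vehicle control cultures reached saturation at 30 °C; 1 = growth at the plate median or of vehicle wells; lower values mean less growth of the strain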
Conditions: S. cerevisiae deletion strains, growth OD
[1] = locus YHR030C, strain SLT2, active compounds read low
[2] = locus YHR079C, strain IRE1, active compounds read low
[3] = locus YJL095W, strain BCK1, active compounds read low
[4] = locus YJR066W, strain TOR1, active compounds read low
[5] = locus YLR113W, strain HOG1, active compounds read low
[6] = locus YNL183C, strain NPR1, active compounds read low
[7] = locus YOR231W, strain MKK1, active compounds read low
[8] = locus YPL256C, strain CLN2, active compounds read low

Measured: normalized growth

CC1(O)CC2C(CC1O)C2(C)C (stereo unspecified)
inactive: locus YAL021C, strain ccr4, active compounds read low 0.988 | locus YAL026C, strain drs2, active compounds read low 1 | locus YAL030W, strain snc1, active compounds read low 0.99 | locus YBL061C, strain skt5, active compounds read low 0.988 | locus YBR009C, strain hhf1, active compounds read low 1.04 | locus YBR023C, strain chs3, active compounds read low 0.999 | locus YBR171W, strain sec66, active compounds read low 0.998 | locus YBR231C, strain swc5, active compounds read low 0.993 | locus YBR279W, strain paf1, active compounds read low 0.995 | locus YCL011C, strain gbp2, active compounds read low 1 | locus YCL016C, strain dcc1, active compounds read low 1.01 | locus YCL069W, strain vba3, active compounds read low 1 | locus YCR088W, strain abp1, active compounds read low 0.997 | locus YDL005C, strain med2, active compounds read low 0.995 | locus YDL040C, strain nat1, active compounds read low 0.999 | locus YDR001C, strain nth1, active compounds read low 1.01 | locus YDR069C, strain doa4, active compounds read low 1.02 | locus YDR137W, strain rgp1, active compounds read low 1 | locus YDR159W, strain sac3, active compounds read low 1 | locus YDR195W, strain ref2 0.988 | locus YDR297W, strain sur2, active compounds read low 1.01 | locus YDR334W, strain swr1, active compounds read low 1 | locus YDR335W, strain msn5, active compounds read low 1 | locus YDR392W, strain spt3, active compounds read low 1 | locus YEL003W, strain gim4, active compounds read low 1.01 | locus YEL037C, strain rad23, active compounds read low 1 | locus YEL061C, strain CIN8 (second series), active compounds read low 0.999 | locus YER015W, strain faa2, active compounds read low 0.995 | locus YER016W, strain bim1, active compounds read low 0.998 | locus YER111C, strain swi4, active compounds read low 0.989 | locus YER155C, strain BEM2 (second series), active compounds read low 1 | locus YFR010W, strain ubp6, active compounds read low 0.997 | locus YGL167C, strain pmr1, active compounds read low 1.01 | locus YGL173C, strain kem1, active compounds read low 0.999 | locus YGL227W, strain vid30, active compounds read low 0.99 | locus YGL240W, strain doc1, active compounds read low 1.01 | locus YGL253W, strain hxk2, active compounds read low 1 | locus YHR013C, strain ard1, active compounds read low 1 | locus YHR027C, strain rpn1, active compounds read low 0.995 | [1] 1.04 | [2] 1.03 | locus YHR142W, strain chs7, active compounds read low 1.01 | locus YJL092W, strain hpr5, active compounds read low 1 | locus YJL095W, strain BCK1 (second series), active compounds read low 0.996 | [3] 0.993 | locus YJL115W, strain asf1, active compounds read low 0.996 | locus YJL129C, strain trk1, active compounds read low 1 | locus YJL154C, strain vps35, active compounds read low 0.994 | locus YJL164C, strain tpk1, active compounds read low 0.998 | locus YJL166W, strain qcr8, active compounds read low 1 | locus YJL187C, strain SWE1, active compounds read low 0.995 | [4] 0.989 | locus YKL160W, strain elf1, active compounds read low 0.994 | locus YKR026C, strain gcn3, active compounds read low 0.994 | locus YKR091W, strain srl3, active compounds read low 1 | locus YLL001W, strain dnm1, active compounds read low 1 | locus YLL026W, active compounds read low 0.998 | locus YLL041C, strain sdh2, active compounds read low 0.991 | locus YLR027C, strain aat2, active compounds read low 1 | [5] 0.976 | locus YLR221C, strain rsa3, active compounds read low 0.999 | locus YLR258W, strain gsy2, active compounds read low 0.982 | locus YLR262C, strain YPT6 (second series), active compounds read low 1.02 | locus YLR320W, strain mms22, active compounds read low 0.994 | locus YLR342W, strain FKS1, active compounds read low 1 | locus YLR357W, strain rsc2, active compounds read low 0.969 | locus YLR370C, strain arc18, active compounds read low 1.01 | locus YLR384C, strain iki3, active compounds read low 0.971 | locus YML120C, strain ndi1, active compounds read low 1 | locus YMR058W, strain fet3, active compounds read low 0.999 | locus YMR125W, strain sto1, active compounds read low 0.988 | locus YMR129W, active compounds read low 0.995 | locus YMR205C, strain PFK2, active compounds read low 0.998 | locus YMR231W, strain pep5, active compounds read low 1.01 | locus YNL071W, strain lat1, active compounds read low 1 | [6] 0.935 | locus YNL209W, strain ssb2, active compounds read low 1.01 | locus YNL248C, strain rpa49, active compounds read low 1 | locus YNL322C, strain KRE1 (second series), active compounds read low 0.981 | locus YNR049C, strain mso1, active compounds read low 0.985 | locus YOR001W, strain rrp6, active compounds read low 1.01 | locus YOR070C, strain gyp1, active compounds read low 0.997 | locus YOR080W, strain dia2, active compounds read low 1 | locus YOR083W, strain WHI5, active compounds read low 0.999 | locus YOR106W, strain vam3, active compounds read low 0.992 | [7] 1.03 | locus YOR265W, strain rbl2, active compounds read low 1.01 | locus YOR270C, strain vph1, active compounds read low 1.03 | locus YOR290C, strain snf2, active compounds read low 1.01 | locus YPL051W, strain arl3, active compounds read low 1 | locus YPL078C, strain atp4, active compounds read low 0.999 | locus YPL106C, strain sse1, active compounds read low 1.01 | locus YPL240C, strain hsp82, active compounds read low 0.998 | [8] 1.02

CCOC(=O)C1C(c2c(F)cccc2Cl)C(C(=O)OCC)C(O)(C(F)(F)F)NC1(O)C(F)(F)F (stereo unspecified)
inactive: locus YAR019C, strain CDC15, active compounds read low 0.984 | locus YBL105C, strain PKC1, active compounds read low 0.988 | locus YBR135W, strain CKS1, active compounds read low 0.994 | locus YBR136W, strain MEC1, active compounds read low 0.979 | locus YBR160W, strain CDC28, active compounds read low 0.993 | locus YDL017W, strain CDC7, active compounds read low 0.99 | locus YDL028C, strain MPS1, active compounds read low 0.993 | locus YDL101C, strain DUN1, active compounds read low 0.983 | locus YDL108W, strain KIN28, active compounds read low 0.994 | locus YDL132W, strain cdc53, active compounds read low 0.993 | locus YDL214C, strain PRR2, active compounds read low 0.986 | locus YDR052C, strain DBF4, active compounds read low 0.99 | locus YDR054C, strain cdc34, active compounds read low 0.985 | locus YDR226W, strain ADK1, active compounds read low 0.992 | locus YDR477W, strain SNF1, active compounds read low 0.998 | locus YER123W, strain YCK3, active compounds read low 0.966 | locus YER133W, strain GLC7, active compounds read low 0.988 | locus YFL009W, strain cdc4, active compounds read low 0.991 | locus YFL029C, strain CAK1, active compounds read low 0.981 | locus YFR003C, strain YPI1, active compounds read low 0.992 | locus YFR019W, strain FAB1, active compounds read low 0.942 | locus YFR028C, strain CDC14, active compounds read low 0.991 | locus YGR040W, strain KSS1, active compounds read low 0.994 | locus YGR052W, strain FMP48, active compounds read low 1.05 | locus YGR092W, strain DBF2, active compounds read low 1 | [1] 0.964 | [2] 0.971 | locus YHR082C, strain KSP1, active compounds read low 0.994 | locus YHR205W, strain SCH9, active compounds read low 0.965 | locus YIL147C, strain SLN1, active compounds read low 0.987 | [3] 0.982 | locus YJL128C, strain PBS2, active compounds read low 0.965 | locus YJL157C, strain FAR1, active compounds read low 0.994 | locus YJR016C, strain ILV3, active compounds read low 0.996 | locus YJR066W, strain TOR1 (second series), active compounds read low 0.951 | [4] 0.969 | locus YKL048C, strain ELM1, active compounds read low 0.988 | locus YKL067W, strain YNK1, active compounds read low 0.987 | locus YKL101W, strain HSL1, active compounds read low 0.989 | locus YKL193C, strain SDS22, active compounds read low 0.99 | locus YKL203C, strain TOR2, active compounds read low 1.06 | [5] 0.926 | locus YLR133W, strain CKI1, active compounds read low 0.985 | locus YLR403W, strain SFP1, active compounds read low 0.986 | locus YML070W, strain DAK1, active compounds read low 0.987 | locus YMR001C, strain CDC5, active compounds read low 0.99 | locus YMR205C, strain PFK2 (second series), active compounds read low 0.997 | locus YMR277W, strain FCP1, active compounds read low 0.991 | locus YNL006W, strain LST8, active compounds read low 0.996 | locus YNL020C, strain ARK1, active compounds read low 0.994 | locus YNL161W, strain CBK1, active compounds read low 0.991 | [6] 0.977 | locus YNL207W, strain RIO2, active compounds read low 0.992 | locus YNL222W, strain SSU72, active compounds read low 0.996 | locus YNL307C, strain MCK1 (second series), active compounds read low 0.986 | locus YOL078W, strain AVO1, active compounds read low 0.998 | locus YOL136C, strain PFK27, active compounds read low 0.979 | locus YOR061W, strain CKA2, active compounds read low 0.996 | locus YOR119C, strain RIO1, active compounds read low 1.03 | [7] 1 | locus YOR329C, strain SCD5, active compounds read low 0.986 | locus YPL031C, strain PHO85, active compounds read low 0.99 | locus YPL153C, strain RAD53, active compounds read low 0.992 | locus YPL204W, strain HRR25, active compounds read low 0.984 | locus YPL209C, strain IPL1, active compounds read low 0.988 | [8] 0.935 | locus YPR025C, strain CCL1, active compounds read low 0.986 | locus YPR106W, strain ISR1, active compounds read low 0.991 | locus YPR111W, strain DBF20, active compounds read low 0.984 | strain NNK1, active compounds read low 0.987 | strain TSCII, active compounds read low 0.995

CN1CC[C@@]2(C)c3cc(O)ccc3N(C)C12 (stereo partly specified)
inactive: locus YAL040C, strain CLN3, active compounds read low 0.971 | locus YCL061C, strain MRC1 (second series), active compounds read low 0.995 | locus YDR150W, strain NUM1, active compounds read low 0.977 | locus YDR363W, strain ESC2, active compounds read low 1.02 | locus YER002W, strain NOP16, active compounds read low 0.998 | locus YGR078C, strain PAC10, active compounds read low 0.982 | locus YGR229C, strain SMI1, active compounds read low 1.03 | locus YJR075W, strain HOC1, active compounds read low 1.01 | locus YMR263W, strain SAP30, active compounds read low 0.993 | locus YMR307W, strain GAS1, active compounds read low 1.02 | locus YNL153C, strain GIM3, active compounds read low 0.941 | locus YNL175C, strain NOP13, active compounds read low 0.989 | locus YNL197C, strain WHI3, active compounds read low 0.969 | locus YNL224C, strain SQS1, active compounds read low 1.02 | locus YOR083W, strain WHI5 (second series), active compounds read low 0.975 | locus YPL055C, strain LGE1, active compounds read low 0.985
